Out of some 5,600 compounds screened, about 390 (7%) showed an effect of 50% or more. The entries come from a sample that favours strong results as a whole. Non-standard residues stand in square brackets, D forms with d. Residues, ends and D or L forms follow the SMILES beside them. αMeP = C[C@@]1(C(=O)O)CCCN1

Inhibition data for 51 molecules are collected here from ChEMBL document CHEMBL4808148, “HDAC6 screening dataset using tau-based substrate in an enzymatic assay yields selective inhibitors and activators” (2021).

Test [1] deals with T1, Protein deacetylase HDAC6 (Homo sapiens) (UniProt Q9UBN7).
T1 sequence (whole entry): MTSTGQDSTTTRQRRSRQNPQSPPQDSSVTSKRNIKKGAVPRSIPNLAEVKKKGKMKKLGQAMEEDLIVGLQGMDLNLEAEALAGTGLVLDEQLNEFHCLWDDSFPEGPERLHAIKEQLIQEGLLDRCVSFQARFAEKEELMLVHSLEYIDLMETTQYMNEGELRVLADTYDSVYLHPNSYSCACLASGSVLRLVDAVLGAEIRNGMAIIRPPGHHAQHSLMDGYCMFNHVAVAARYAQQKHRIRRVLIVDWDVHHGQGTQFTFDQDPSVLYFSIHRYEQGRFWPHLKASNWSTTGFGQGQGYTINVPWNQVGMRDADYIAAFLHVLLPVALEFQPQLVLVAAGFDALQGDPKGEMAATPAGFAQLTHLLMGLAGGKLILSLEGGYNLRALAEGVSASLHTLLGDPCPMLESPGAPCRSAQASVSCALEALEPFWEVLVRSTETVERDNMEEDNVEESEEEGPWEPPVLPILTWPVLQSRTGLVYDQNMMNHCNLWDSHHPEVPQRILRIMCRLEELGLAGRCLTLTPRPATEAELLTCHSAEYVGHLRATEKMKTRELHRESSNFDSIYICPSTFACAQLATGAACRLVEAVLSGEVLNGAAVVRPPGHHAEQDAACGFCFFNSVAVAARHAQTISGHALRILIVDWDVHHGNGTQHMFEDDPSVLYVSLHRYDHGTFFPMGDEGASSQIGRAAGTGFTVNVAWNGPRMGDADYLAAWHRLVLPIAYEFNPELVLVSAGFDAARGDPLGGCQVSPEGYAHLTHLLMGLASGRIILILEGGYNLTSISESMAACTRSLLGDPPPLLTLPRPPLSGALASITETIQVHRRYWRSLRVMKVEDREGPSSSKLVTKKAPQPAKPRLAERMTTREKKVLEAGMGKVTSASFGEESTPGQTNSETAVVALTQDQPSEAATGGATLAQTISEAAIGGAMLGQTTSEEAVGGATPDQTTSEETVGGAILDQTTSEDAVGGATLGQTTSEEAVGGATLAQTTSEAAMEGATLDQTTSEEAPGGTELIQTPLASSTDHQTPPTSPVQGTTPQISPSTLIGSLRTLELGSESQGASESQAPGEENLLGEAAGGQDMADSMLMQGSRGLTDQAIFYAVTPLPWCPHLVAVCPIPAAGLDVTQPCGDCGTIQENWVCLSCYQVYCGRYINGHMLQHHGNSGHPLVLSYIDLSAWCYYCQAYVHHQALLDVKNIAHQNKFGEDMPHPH
As to conditions: at 10 µM.

The target of test [2] is Protein deacetylase HDAC6 (Homo sapiens) (UniProt Q9UBN7). Particulars: at 10 µM. This is another data set of the same source.

On to `CC[N+](C)(CC)CCOC(=O)C(O)(c1ccccc1)C1CCCCC1` (stereo unspecified), for which the inhibition – broadly, the change of the read-out against control, counted positive when it falls – in test [1] was -2.19%.
Still for that read-out and setting: the figure for `NCCCC(N)C(=O)O` (stereo unspecified) is -5.26%; for `CN(C)C(=O)n1nnnc1Cc1ccc(-c2ccccc2)cc1` it is 26.8%; for `C[C@@]1(C(=O)N[C@@H](CCC(=O)O)C(=O)O)CCCN1C(=O)CN` (H-Gly-[αMeP]-Glu-OH) it is -8.16%.
On the same count and under the same terms, the figure for `CCCCCCCC(=O)N[C@H](CN1CCCC1)[C@H](O)c1ccc2c(c1)OCCO2` is 6.2%; for `Cc1cccc(Nc2nc(-c3ccncc3)cs2)c1` it is 91.1%; for `NC(=O)c1cccnc1` it is 2.11%.
Turning to `O=C1Nc2ccccc2/C1=C1/Nc2ccccc2C1=O`, in test [1], the inhibition came out at 60.6%.
`O=C(O)c1cc(-c2ccc(F)cc2F)ccc1O`: the inhibition in test [1] stood at 60.9%.
The same measure, in the same setting: the figure for `COc1cc(N2CCC(N3CCN(C)CC3)CC2)ccc1Nc1ncc(Cl)c(Nc2ccccc2S(=O)(=O)C(C)C)n1` is 17.9%; for `O=C(O)CCc1c[nH]c2ccccc12` it is 6.28%.
On the same count and under the same terms, for `COc1cc(/C=C2\CCC/C(=C\c3ccc(O)c(OC)c3)C2=O)ccc1O` the value was 35.9%; for `CC/C=C(\C(=O)N[C@@H]1C(=O)N2C(C(=O)OCOC(=O)C(C)(C)C)=C(COC(N)=O)CS[C@H]12)c1csc(N)n1`, 4.66%; for `C=CCSCC1Nc2cc(Cl)c(S(N)(=O)=O)cc2S(=O)(=O)N1` (stereo unspecified), 12%.
On the same count and under the same terms, the figure for `Cc1cc(Cl)ccc1OCCCC(=O)NO` is 98.5%; for `O=C(O)C1CCCN(CCC=C(c2ccccc2)c2ccccc2)C1` (stereo unspecified) it is 18.1%.
On to `O=C(CCNNC(=O)c1ccncc1)NCc1ccccc1`, for which the inhibition in test [1] was determined as -0.28%.
Take `CCCCC/C=C\C=C/CCCCCCCCC(=O)O`: the inhibition in test [1] was 13.9%.
On to `CCOc1ccc2nc(S(N)(=O)=O)sc2c1`, for which the inhibition in test [1] came to 25.8%.
The same measure, in the same setting: for `O=C(/C=C/c1ccc(O)cc1)c1ccc(O)cc1O` the value was 98.6%.
On to `CCCCOCCOc1nc(-c2ccc(C(=O)O)c(F)c2)sc1C`, for which the inhibition in test [1] amounted to 3.39%.
In the case of `C1=Cc2cccc(OCC3CNCCO3)c2C1` (stereo unspecified), the inhibition in test [1] is 18.4%.
Still for that read-out and setting: for `Cc1ccc(NC(=O)c2cccc(N(C)C)c2)cc1NC(=O)c1ccc(O)cc1` the value was 80.4%; for `COc1cc(/C=C/C(=O)CC(=O)/C=C/c2ccc(O)c(OC)c2)ccc1O`, 38.8%.
The same measure, in the same setting: for `COc1ccc(C(=O)/C(Br)=C/C(=O)O)cc1` the value was -2.93%; for `COc1ccc(S(=O)(=O)Nc2c(C)cc(C)cc2C)cc1`, -8.52%; for `CC(C)(C)c1cc(C(=O)/C(C#N)=N/Nc2cccc(Cl)c2)no1`, 58.9%.
Regarding `CCN(CC)C(=O)Nc1ccc(OCC(O)CNC(C)(C)C)c(C(C)=O)c1` (stereo unspecified), the inhibition in test [1] was found to be 103%.
Turning to `Cc1ccc(C(=O)Nc2ccc(CN3CCN(C)CC3)c(C(F)(F)F)c2)cc1C#Cc1cnc2cccnn12`, in test [1], the inhibition was 32.8%.
With `NC(=O)OC[C@@H]1[C@H](NC(=O)/C(=N\OCC(=O)O)c2csc(N)n2)C(=O)N1S(=O)(=O)O`, in test [1], the inhibition was 1.5%.
Turning to `COC(=O)c1ccc(O)cc1`, in test [1], the inhibition is 16.3%.
On the same count and under the same terms, for `CC(C)C(C(=O)Nc1nccs1)c1ccc(Cl)cc1` (stereo unspecified) the value was 10.4%.
Still for that read-out and setting: for `CC[C@@H]1C[C@H](N(Cc2cc(C(F)(F)F)cc(C(F)(F)F)c2)C(C)=O)c2cc(C(F)(F)F)ccc2N1C(=O)OC(C)C` the value was 3.27%; for `CN(C)Cc1c(C(=O)NCCOc2ccc(C(=O)NO)cc2)oc2ccccc12`, 102%.
For `CC(C)[C@H]1c2ccc(F)cc2CC[C@@]1(CCN(C)CCCc1nc2ccccc2[nH]1)OC(=O)C1CC1`, in test [1], the inhibition is 15.1%.
As for `Cc1cc(OCCN2CCOCC2)nn1-c1ccc2ccccc2c1`, in test [1], the inhibition was found to be 10.2%.
On the same count and under the same terms, for `NC(=O)N/N=C/c1ccc(Oc2ccc(F)cc2)cc1` the value was 2.96%; for `c1ccc(N2CCN(CCCOc3ccc4c(c3)OCO4)CC2)cc1`, 8.38%; for `CS(=O)(=O)Nc1ccc([N+](=O)[O-])cc1Oc1ccccc1`, 1.72%.
Consider `COc1ccc2cc1Oc1cc3c(cc1OC)CC[N+](C)(C)[C@H]3Cc1ccc(cc1)Oc1c(OC)c(OC)cc3c1[C@@H](C2)[N+](C)(C)CC3`, for which the inhibition in test [1] is 16.5%.
With `N#CC(Cc1ccc(O)cc1)c1ccc(O)cc1` (stereo unspecified), the inhibition in test [1] came out at 21.2%.
As to `Nc1ncnc2c1ncn2[C@@H]1O[C@H](C[C@@H](N)CC[C@H](N)C(=O)O)[C@@H](O)[C@H]1O`, in test [1], the inhibition is -9.09%.
On to `C=C[C@@](C)(/C=C/c1ccc(O)cc1)CCC=C(C)C`, for which the inhibition in test [1] was determined as 38.3%.
The same measure, in the same setting: the figure for `CCCCCCCC/C=C\CCCCCCCC(=O)N[C@@H](CO)Cc1ccc(O)cc1` is 27.9%; for `C[C@]12CC[C@H](O)CC1=CC[C@@H]1[C@@H]2CC[C@]2(C)C(c3cccnc3)=CC[C@@H]12` it is 11.3%.
`CN1CCN(C2=Cc3ccccc3Oc3ccc(Cl)cc32)CC1`: the inhibition in test [1] was 2.47%.
The same measure, in the same setting: the figure for `COc1ccc2c(C)nc(Nc3nc(C)c(C)c(O)n3)nc2c1` is 20.5%.
Still for that read-out and setting: the figure for `Cn1cnc(-c2cc3nccc(Oc4ccc(NC(=S)NC(=O)Cc5ccccc5)cc4F)c3s2)c1` is 28%.
Regarding TEPRENONE, CHEMBL5314356, the inhibition in test [2] stood at 27.9%.
Consider `Nc1nncs1`, for which the inhibition in test [1] is 6.15%.
Take `Nc1nc(=O)c2c([nH]1)NC[C@H](CNc1ccc(C(=O)N[C@@H](CCC(=O)O)C(=O)O)cc1)N2C=O`: the inhibition in test [1] is 3.47%.
